Active and inactive are the calls of the source.

Our source for the z-score and composite z-score values is PubChem BioAssay.

The nature of experiment [1]: compound effects on differentiated 3T3-L1 adipocyte viability – cell-based, 3T3-L1 adipocytes, calcein-AM fluorescence, 48 h, basal, profiling panel (AID 1163). Particulars: 3T3-L1 adipocytes viability, higher = more signal.
Experiment [2] in a line: compound effects on hepatocellular carcinoma cell viability – HepG2, calcein-AM fluorescence, 48 h, basal, profiling panel (AID 1164). Particulars: higher = more signal.
Experiment [3] in a line: compound effects on multiple myeloma cell viability – MM1S, calcein-AM fluorescence, 48 h, basal, profiling panel (AID 1165).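 Note: viability of MM1S multiple myeloma cells under basal unstimulated conditions.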 The following applies: higher = more signal.
Experiment [4] is described as follows: calcein-AM signal in unstimulated myeloma cells – cell-based, calcein-AM fluorescence, 48 h, PK04 Diversity Set, profiling panel (AID 1166).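 Note: cells grown under basal conditions without added stimulus.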 The following applies: RPMI8226 myeloma viability, higher = more signal.
Experiment [5] can be described thus: JC-1 mitochondrial signal, unstimulated HepG2 cells – cell-based, JC-1 fluorescence, 24 h, 100 nL compound, profiling panel (AID 1167). The following applies: HepG2 mitochondrial potential, higher = more signal.
The nature of experiment [6]: JC-1 mitochondrial signal, unstimulated adipocytes – cell-based, JC-1 fluorescence, 3T3-L1 adipocytes, 24 h, 100 nL compound, profiling panel (AID 1168). Particulars: JC-1 mitochondrial fluorescence, higher = more signal, called active from +8 up or from −8 down.
Experiment [7] is described as follows: JC-1 mitochondrial signal, unstimulated myeloma cells – cell-based, JC-1 fluorescence, RPMI8226, 24 h, 100 nL compound, profiling panel (AID 1169). Particulars: JC-1 mitochondrial potential fluorescence, higher = more signal.
The nature of experiment [8]: JC-1 mitochondrial signal, unstimulated MM1S myeloma – cell-based, JC-1 fluorescence, 24 h, 100 nL compound, profiling panel (AID 1170). Particulars: MM1S mitochondrial potential, higher = more signal.
Experiment [9] can be described thus: resazurin metabolic signal in A549 cells – cell-based, resazurin fluorescence, 24 h, PK04 Diversity Set, profiling panel (AID 1171). Particulars: A549 viability, higher = more signal, called active from +8 up or from −8 down. A general note: Resazurin is reduced to fluorescent resorufin, in cell work by metabolically active cells.
Experiment [10] in a line: resazurin metabolic signal in HepG2 cells – cell-based, resazurin fluorescence, 24 h, PK04 Diversity Set, profiling panel (AID 1172). The following applies: HepG2 viability, higher = more signal.
Experiment [11] is described as follows: budding yeast growth changes without added modifier – OD600, strain BY4716, 24 h, basal condition, primary screen (AID 1173). Particulars: S. cerevisiae BY4716 growth, OD600, 24 h; higher = more signal, called active from +8 up or from −8 down.
The nature of experiment [12]: viability profiling in MM1S myeloma cells – cell-based, resazurin fluorescence, basal, 24 h, PK04 Diversity Set, profiling panel (AID 1174). The following applies: higher = more signal, called active from +8 up or from −8 down.
Experiment [13] concerns the target Dihydroorotate dehydrogenase (quinone), mitochondrial (Plasmodium falciparum (isolate 3D7)) (UniProt Q08210). Description: inhibition of P. falciparum DHODH – biochemical, C-terminal His tag, absorbance 600 nm, primary screen (AID 1175).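 Note: recombinant parasite enzyme with a five histidine tag at its C terminus.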 Particulars: PfDHODH enzyme, DCIP absorbance 600 nm; higher = more signal, called active from +8 up or from −8 down.
Experiment [14] is described as follows: growth modulation of vineyard yeast isolate – strain RM11-1a, OD600, basal, 24 h, primary screen (AID 1177).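 Note: cultures grown under basal conditions with no added stressor.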 Particulars: S. cerevisiae RM11-1a growth, OD600, 24 h; higher = more signal, called active from +8 up or from −8 down.
Experiment [15] can be described thus: growth of efflux-deficient E. coli DRC39 – strain DRC39, OD650, 24 h, E. coli filamentation inducers, primary screen (AID 1178).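 Note: growth measured as culture turbidity by optical density at 650 nm.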 The following applies: E. coli DRC39 acrAB, higher = more signal, called active from +8 up or from −8 down.
Experiment [16] is described as follows: growth of efflux-deficient E. coli DRC39 – strain DRC39, OD650, 48 h, E. coli filamentation inducers, primary screen (AID 1179).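 Note: screen aims at cell division blockers that make cells filament.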 The following applies: E. coli DRC39 delta-acrAB growth, higher = more signal, called active from +8 up or from −8 down.
Experiment [17] is described as follows: viability profiling in RPMI8226 myeloma cells – cell-based, resazurin fluorescence, basal, 24 h, PK04 Diversity Set, profiling panel (AID 1180).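 Note: RPMI8826 multiple myeloma cell line at 5000 cells per well.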 Particulars: higher = more signal.
Experiment [18] concerns the target E3 ubiquitin-protein ligase XIAP (Homo sapiens) (UniProt P98170). Description: small molecules binding XIAP protein – biophysical, small-molecule microarray, fluorescence 635 nm, primary screen (AID 1181).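 Note: score merges 667 nm emission and signal to noise over triplicate slides.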 The following applies: higher = more signal.
Experiment [19] deals with XIP peptide (Xip251-270) binding. Description: XIP fragment 251-270 binding compounds – biochemical, small-molecule microarray, fluorescence 635/667 nm, 0.1 µg/mL protein, primary screen (AID 1182). The following applies: fluorescent protein binding, 635 nm, higher = more signal, called active from +8 up or from −8 down.
Another experiment concerns XIP peptide (Xip251-270). Description: compounds binding XIP fragment 251-270 – biochemical, small-molecule microarray, fluorescence 635/667 nm, 0.5 µg/mL protein, primary screen (AID 1183). The following applies: fluorescence 635 nm, higher = more signal.

Sequence of E3 ubiquitin-protein ligase XIAP (Homo sapiens) (P98170 whole entry, looked up, the tested form may be a part): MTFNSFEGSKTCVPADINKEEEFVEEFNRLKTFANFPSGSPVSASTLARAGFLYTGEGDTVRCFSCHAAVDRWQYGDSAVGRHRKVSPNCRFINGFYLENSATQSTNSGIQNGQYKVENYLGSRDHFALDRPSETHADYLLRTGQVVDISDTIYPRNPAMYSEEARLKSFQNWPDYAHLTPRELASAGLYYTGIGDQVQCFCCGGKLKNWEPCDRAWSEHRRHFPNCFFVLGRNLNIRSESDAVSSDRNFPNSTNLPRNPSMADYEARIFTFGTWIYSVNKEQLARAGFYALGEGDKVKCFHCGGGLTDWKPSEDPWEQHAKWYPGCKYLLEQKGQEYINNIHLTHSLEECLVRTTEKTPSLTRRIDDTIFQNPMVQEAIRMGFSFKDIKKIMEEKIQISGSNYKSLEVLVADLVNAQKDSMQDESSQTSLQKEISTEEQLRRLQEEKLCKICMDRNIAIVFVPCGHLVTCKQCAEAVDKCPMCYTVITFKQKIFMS
Sequence of Dihydroorotate dehydrogenase (quinone), mitochondrial (Plasmodium falciparum (isolate 3D7)) (Q08210 whole entry, looked up): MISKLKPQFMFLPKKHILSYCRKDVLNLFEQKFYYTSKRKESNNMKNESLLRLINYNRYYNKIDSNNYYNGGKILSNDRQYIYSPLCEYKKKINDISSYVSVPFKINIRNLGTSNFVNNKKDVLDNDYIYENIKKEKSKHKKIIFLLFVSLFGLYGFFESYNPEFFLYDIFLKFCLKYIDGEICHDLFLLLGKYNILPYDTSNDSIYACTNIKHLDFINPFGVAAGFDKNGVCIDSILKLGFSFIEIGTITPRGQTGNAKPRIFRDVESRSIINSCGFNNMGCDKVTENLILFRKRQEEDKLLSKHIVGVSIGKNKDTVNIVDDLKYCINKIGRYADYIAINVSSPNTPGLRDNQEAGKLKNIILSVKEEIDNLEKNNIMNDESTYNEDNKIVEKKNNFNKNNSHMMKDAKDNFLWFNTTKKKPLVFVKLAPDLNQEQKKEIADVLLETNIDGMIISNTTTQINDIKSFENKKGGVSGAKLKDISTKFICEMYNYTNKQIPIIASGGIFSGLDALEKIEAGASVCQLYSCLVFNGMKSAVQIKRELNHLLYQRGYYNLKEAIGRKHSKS

With `O=C1c2ccccc2[C@](Cc2ccccc2I)(C(=O)O)[C@H](c2ccc(CO)cc2)N1Cc1ccccc1Cl`, the z-score was 1 in [1]; -0.504 in experiment [2]; -0.089 in [3]; -1.18 in [4]; -0.172 in experiment [5]; 0.571 (inactive) in experiment [6]. For the same compound, the z-score in [7] was -0.565; in [8] it was 0.295; in experiment [9], 0.177 (inactive); in experiment [10], 0.722; in experiment [11], -2.78 (inactive); in experiment [12], 1.34 (inactive). The z-score is -1.29 (inactive) in experiment [14], -0.0031 (inactive) in experiment [15], -0.11 (inactive) in experiment [16] and 0.601 in experiment [17]. For the same compound, the composite z-score was -0.812 (inactive) in experiment [13], -0.148 in experiment [18], 0.8 (inactive) in experiment [19] and 0.507 in the experiment with XIP peptide (Xip251-270).

With `CC(C)[Si](C#C[Si](C(C)C)(C(C)C)C(C)C)(O[C@H](C)c1cn([C@H](C)c2ccccc2)nn1)C(C)C`, the z-score in experiment [1] is 0.517; in experiment [2] it was 0.417; in experiment [3], -0.908; in experiment [4], 1.5; in [5], 2.71; in [6], 1.94 (inactive). For the same compound, the z-score in experiment [7] was -0.87; in experiment [8], 0.265; in experiment [9] it was 3.13 (inactive); in experiment [10], 1.3; in experiment [11], -0.0779 (inactive); in experiment [12], 2.34 (inactive). The z-score in experiment [14] was -1.88 (inactive); in [15], 2.06 (inactive); in [16] it was 0.944 (inactive); in experiment [17], 2.41. The composite z-score in experiment [13] was -0.32 (inactive); in [18], -0.0559; in [19], -0.608 (inactive); in the experiment on XIP peptide (Xip251-270) it was 0.193.

Regarding `O=C(NC1CC1)[C@@H]1c2ccccc2C(=O)N(Cc2ccccc2C(F)(F)F)[C@H]1c1ccc(CO)cc1`, the z-score was 1.59 in experiment [1]; 0.0356 in experiment [2]; -0.124 in [3]; 0.702 in experiment [4]; 1.26 in [5]; 0.387 (inactive) in [6]. The z-score in experiment [7] was -0.0417; in experiment [8], 0.65; in [9] it was 1.99 (inactive); in [10], 0.187; in experiment [11], -0.844 (inactive); in experiment [12], 1.55 (inactive). Moreover, the z-score in experiment [14] is -0.615 (inactive); in experiment [15], 0.487 (inactive); in experiment [16] it was -0.152 (inactive); in [17], 1.98. Further, the composite z-score was 0.209 (inactive) in [13], -0.0848 in [18], 0.62 (inactive) in experiment [19] and 0.618 in the experiment on XIP peptide (Xip251-270).

`COCCCN1C(=O)[C@@]2(Cc3ccccc31)c1ccccc1C(=O)N(Cc1ccccc1Cl)[C@H]2c1ccc(CO)cc1`: the z-score was -0.414 in experiment [1]; 0.0836 in [2]; 0.712 in experiment [3]; 0.485 in [4]; 1.58 in experiment [5]; 1.33 (inactive) in experiment [6]. Moreover, the z-score in experiment [7] is 0.15; in experiment [8] it was 0.828; in [9] it was -0.306 (inactive); in experiment [10], -0.384; in [11] it was -0.846 (inactive); in [12] it was 0.686 (inactive). For the same compound, the z-score is -0.921 (inactive) in experiment [14], 0.56 (inactive) in [15], 0.891 (inactive) in [16] and 0.902 in experiment [17]. In addition, the composite z-score in [13] is -12.4 (active); in experiment [18], -0.0699; in experiment [19], -0.31 (inactive); with XIP peptide (Xip251-270), 0.107.

On to `CC(C)N1CC=CC23O[C@@H]4/C=C\CCCOC(=O)C4[C@H]2C(=O)N(CCCO)[C@@H]3C1=O` (stereo not given in full), for which the z-score in experiment [1] is 0.834; in [2] it was 0.152; in experiment [3] it was 0.827; in [4], 0.311; in experiment [5] it was 0.795; in experiment [6], 0.32 (inactive). The z-score in experiment [7] is 0.747; in experiment [8] it was 0.789; in [9], 0.817 (inactive); in [10] it was 0.129; in experiment [11], 0.11 (inactive); in [12] it was 0.791 (inactive). In addition, the z-score in [14] was 1.05 (inactive); in [15] it was 1.36 (inactive); in experiment [16], 1.25 (inactive); in [17], 1.78. The composite z-score in experiment [13] is -0.506 (inactive); in [18], 0.0126; in experiment [19] it was 0.015 (inactive); in the experiment with XIP peptide (Xip251-270), -0.556.

Turning to `NCCCCCCNC(=O)[C@@H]1C[C@@H]2C(=O)N[C@@H](Cc3ccccc3)C(=O)N2[C@@H]1c1ccc(O)cc1`, the z-score in experiment [1] was 1.09; in [2] it was -0.46; in experiment [3], 0.0892; in experiment [4] it was -0.141; in experiment [5] it was 0.666; in experiment [6], -0.386 (inactive). Further, the z-score in [7] was 0.0478; in experiment [8] it was 0.188; in experiment [9], 1.19 (inactive); in [10], 0.368; in [11] it was -1.77 (inactive); in experiment [12], 1.38 (inactive). Further, the z-score in experiment [14] was -0.509 (inactive); in experiment [15], 0.236 (inactive); in experiment [16], 0.476 (inactive); in experiment [17] it was 1.53. Besides, the composite z-score in experiment [13] is 0.687 (inactive); in experiment [18], -0.305; in experiment [19] it was 0.208 (inactive); in the experiment with XIP peptide (Xip251-270) it was 0.225.

For the compound `CCOC(=O)C[C@H]1[C@H](OC(=O)c2ccc(-c3ccccc3)cc2)[C@@H](NC(=O)c2ccccc2)c2cc(OCCCO)ccc2N1C(=O)c1ccccc1`, the z-score in [1] is 1.54; in [2], -0.159; in experiment [3] it was 1.11; in experiment [4], -0.132; in experiment [5], 3.28; in experiment [6] it was 0.318 (inactive). The z-score in experiment [7] is 0.709; in experiment [8] it was 1.38; in experiment [9], -0.325 (inactive); in [10], 0.643; in experiment [11], -1.34 (inactive); in [12], 1.83 (inactive). Further, the z-score is -1.37 (inactive) in experiment [14], 1.76 (inactive) in experiment [15], 1 (inactive) in [16] and 0.815 in experiment [17]. For the same compound, the composite z-score is 0.594 (inactive) in experiment [13], -0.0351 in [18], 0.358 (inactive) in experiment [19] and -0.206 in the experiment on XIP peptide (Xip251-270).

On to `C=C(CCCC)/C(=C/C[C@H](OC(=O)c1ccncc1)c1ccc(CO)o1)c1cnc2ccccc2c1`, for which the z-score in experiment [1] was 0.87; in [2], -0.76; in experiment [3] it was -2.31; in [4] it was 0.117; in [5], 0.265; in experiment [6] it was 1.03 (inactive). Also, the z-score is 0.519 in experiment [7]; -0.656 in experiment [8]; 0.274 (inactive) in experiment [9]; 0.921 in experiment [10]; -1.7 (inactive) in experiment [11]; 0.511 (inactive) in experiment [12]. Moreover, the z-score was -0.716 (inactive) in [14], 1.67 (inactive) in [15], 1.01 (inactive) in [16] and 0.874 in experiment [17]. Besides, the composite z-score in experiment [13] is -6.96 (inactive); in [18], -0.105; in experiment [19], 0.291 (inactive); with XIP peptide (Xip251-270), 0.413.
